Results taken from article PMC5540273 (PLoS ONE, 2017).

Assays:
Conditions in all cases: concentration: 1 μM,replicates: in singlicate; n = 1
[1] = system: JAK1(JH2domain-pseudokinase)
[2] = system: JAK2(JH1domain-catalytic)
[3] = system: JAK3(JH1domain-catalytic)
JNK1 = system: T1, JNK1
T1 construct: gene MAPK8

JNK2 = system: T2, JNK2
T2 construct: gene MAPK9

JNK3 = system: T3, JNK3
T3 construct: gene MAPK10

KIT-autoinhibited = system: KIT-autoinhibited
KIT = system: KIT
LATS1 = system: LATS1
LATS2 = system: LATS2
LCK = system: LCK
LIMK1 = system: LIMK1
LIMK2 = system: LIMK2
LKB1 = system: T4, LKB1
T4 construct: gene STK11

LOK = system: T5, LOK
T5 construct: gene STK10

LRRK2 = system: LRRK2
LTK = system: LTK
LYN = system: LYN
LZK = system: T6, LZK
T6 construct: gene MAP3K13

MAK = system: MAK
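Further: KINOMEscan kinase panel screen.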

| Structure (SMILES) | %Inh [1] [%] | %Inh [2] [%] | %Inh [3] [%] | %Inh (JNK1) [%] | %Inh (JNK2) [%] | %Inh (JNK3) [%] | %Inh (KIT-autoinhibited) [%] | %Inh (KIT) [%] | %Inh (LATS1) [%] | %Inh (LATS2) [%] | %Inh (LCK) [%] | %Inh (LIMK1) [%] | %Inh (LIMK2) [%] | %Inh (LKB1) [%] | %Inh (LOK) [%] | %Inh (LRRK2) [%] | %Inh (LTK) [%] | %Inh (LYN) [%] | %Inh (LZK) [%] | %Inh (MAK) [%] |
| --- | --- | --- | --- | --- | --- | --- | --- | --- | --- | --- | --- | --- | --- | --- | --- | --- | --- | --- | --- | --- |
| O=C1NCCc2[nH]c(-c3ccncc3)cc21 | 26 | 73 | 87 | 30 | 24 | 45 | 0 | 14 | 23 | 34 | 9 | 5 | 2 | 0 | 6 | 31 | 0 | 0 | 2 | 21 |
| CCOC(=O)N1CCC(n2cnc(-c3ccc(F)cc3)c2-c2ccnc(N)n2)CC1 [SB-219952] | 42 | 32 | 0 | 77 | 96.8 | 98.4 | 8 | 40 | 0 | 0 | 0 | 8 | 13 | 15 | 100 | 0 | 17 | 9 | 15 | 0 |
| O=C(Nc1ccc(Oc2ccc3nc(NC(=O)C4CC4)cn3n2)c(F)c1)c1cccn(-c2ccccc2)c1=O | 0 | 0 | 0 | 0 | 0 | 0 | 0 | 100 | 0 | 0 | 0 | 33 | 29 | 0 | 99.5 | 0 | 29 | 36 | 0 | 10 |
| CN1CCN(CCNc2nc3cc(Oc4ccc(NC(=O)Nc5cc(C(F)(F)F)ccc5F)cc4)ccc3[nH]2)CC1.Cl.Cl [GW768504] | 15 | 5 | 0 | 0 | 0 | 0 | 4 | 99.8 | 0 | 0 | 22 | 0 | 2 | 38 | 95.2 | 0 | 19 | 12 | 0 | 13 |
| Cn1ccc2ncnc(Oc3ccc(NC(=O)Nc4cccc(C(F)(F)F)c4)c(Cl)c3)c21 | 45 | 11 | 25 | 9 | 0 | 0 | 37 | 100 | 9 | 0 | 79 | 0 | 0 | 11 | 99.9 | 0 | 56 | 63 | 0 | 28 |
| C[C@@H]1CNc2c(sc3ccc4nc(-c5ccncc5)ccc4c23)C(=O)N1 | 64 | 0 | 78 | 0 | 0 | 0 | 7 | 34 | 0 | 24 | 13 | 0 | 0 | 0 | 14 | 100 | 65 | 6 | 0 | 0 |
| CCN1CCN(CCCC(=O)Nc2n[nH]c3nc(-c4ccc(O)cc4)c(Br)cc23)CC1 [SB-731579] | 0 | 80 | 87 | 55 | 38 | 34 | 15 | 31 | 0 | 0 | 66 | 0 | 0 | 23 | 13 | 0 | 20 | 0 | 0 | 35 |
| FC(F)(F)c1cc(Br)cc(Nc2nccc(-c3cnn4ncccc34)n2)c1 [GW810578] | 80 | 0 | 0 | 0 | 5 | 1 | 63 | 100 | 0 | 6 | 4 | 0 | 0 | 14 | 25 | 58 | 18 | 8 | 0 | 55 |
| N#Cc1cccc(C(=O)NC2CCN(c3ccnc(Nc4ccc(F)cc4)n3)C2)c1 (centres unmarked) [GSK1379708] | 0 | 16 | 0 | 26 | 34 | 17 | 0 | 9 | 0 | 0 | 22 | 0 | 0 | 0 | 0 | 0 | 0 | 0 | 0 | 18 |
| Cc1ccc(C(=O)Nc2ccc(Oc3ccc4nc(NC(=O)C5CC5)cn4c3)c(F)c2)c(=O)n1-c1ccccc1 | 0 | 81 | 15 | 0 | 0 | 0 | 24 | 100 | 14 | 0 | 99.2 | 42 | 21 | 34 | 99.9 | 0 | 38 | 57 | 0 | 0 |
